{"source": "PubChem BioAssay AID449748", "about": "(Broad Institute, 2010)", "note": "The whole screen tested about 2,200 compounds, of which about 2,200 (100%) were called active. So high a share suggests a set chosen from earlier hits. The list shows a part of the results. Results with a measured potency or affinity are listed apart. Records with an inconclusive call do not appear. Unmarked numbers belong to inactive results. How the calls were made is not given here."}
{"assay": "PubChem AID 449748", "settings": "cancer stem cell-like cells viability, luminescence; series mostly up to 19.5 µM; activity change, negative = inhibition: at the top concentration", "units": {"activity change, negative = inhibition": "%"}}
{"compound": "CSc1ccccc1C(=O)Nc1cc(C)ccc1C", "activity change, negative = inhibition": 31.1}
